L3MBTL1 block: qHTS Assay for the Inhibitors of L3MBTL1; AlphaScreen L3MBTL1–H3K9me1 peptide binding; 0.66% of 230,000 active; AID 485360, 2010; Potency, µM (titrated, usually from 57.1 µM), actives largely listed as inhibitors; Lethal(3)malignant brain tumor-like protein 1 (Homo sapiens), Q9Y468; further: nearly all actives have a fitted effect of over 60% in size
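Displacement of a biotinylated histone H3(1-15) peptide monomethylated at Lys9 (75 nM) from L3MBTL1 (50 nM) was measured by AlphaScreen after a 30 min room-temperature compound incubation; cefsulodin titration served as intraplate control.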
HP1b binding inh: HTS for Inhibitors of HP1-beta Chromodomain Interactions with Methylated Histone Tails; Potency, µM (series often up to 114 µM), actives largely listed as inhibitors; Chromobox protein homolog 1 (Homo sapiens), P83916; AlphaScreen HP1-beta / biotin-H3K9me3 peptide binding; 0.56% of 390,000 active; further: nearly all actives have a fitted effect of over 70% in size
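AlphaScreen: HP1-beta (50 nM) preformed 30 min with biotin-H3(1-18)K9me3 peptide (50 nM) in PBS pH 7.4, 0.01% Tween-20. Compound added for 30 min at RT, then streptavidin donor/nickel chelate acceptor beads (10 ug/mL) for 30 min.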
G9a inh: qHTS Assay for Inhibitors of Histone Lysine Methyltransferase G9a; G9a H3K9 monomethylation, AlphaScreen, 2 h; Potency, µM (titrated, usually from 102 µM), hits mostly inhibitors; 8.8% of 350,000 active; further: nearly all actives have a fitted effect of over 75% in size
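Step 1: enzyme (final 20 nM) with compound, 15 min RT. Step 2: substrate peptide 500 nM and SAM 20 uM, 2 h RT. Step 3: anti-H3K9me1 antibody and AlphaScreen beads, 10 min, then plate read.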
BAZ2B block: qHTS Assay for Inhibitors of BAZ2B; 4.4% of 360,000 active; AlphaScreen BAZ2B-H3K14Ac peptide displacement; Potency, µM (series often up to 114 µM), hits mostly inhibitors; Bromodomain adjacent to zinc finger domain protein 2B (Homo sapiens), Q9UIF8; further: nearly all actives have a fitted effect of over 60% in size
Target sequence (Q9UIF8 whole entry, looked up, the tested form may be a part): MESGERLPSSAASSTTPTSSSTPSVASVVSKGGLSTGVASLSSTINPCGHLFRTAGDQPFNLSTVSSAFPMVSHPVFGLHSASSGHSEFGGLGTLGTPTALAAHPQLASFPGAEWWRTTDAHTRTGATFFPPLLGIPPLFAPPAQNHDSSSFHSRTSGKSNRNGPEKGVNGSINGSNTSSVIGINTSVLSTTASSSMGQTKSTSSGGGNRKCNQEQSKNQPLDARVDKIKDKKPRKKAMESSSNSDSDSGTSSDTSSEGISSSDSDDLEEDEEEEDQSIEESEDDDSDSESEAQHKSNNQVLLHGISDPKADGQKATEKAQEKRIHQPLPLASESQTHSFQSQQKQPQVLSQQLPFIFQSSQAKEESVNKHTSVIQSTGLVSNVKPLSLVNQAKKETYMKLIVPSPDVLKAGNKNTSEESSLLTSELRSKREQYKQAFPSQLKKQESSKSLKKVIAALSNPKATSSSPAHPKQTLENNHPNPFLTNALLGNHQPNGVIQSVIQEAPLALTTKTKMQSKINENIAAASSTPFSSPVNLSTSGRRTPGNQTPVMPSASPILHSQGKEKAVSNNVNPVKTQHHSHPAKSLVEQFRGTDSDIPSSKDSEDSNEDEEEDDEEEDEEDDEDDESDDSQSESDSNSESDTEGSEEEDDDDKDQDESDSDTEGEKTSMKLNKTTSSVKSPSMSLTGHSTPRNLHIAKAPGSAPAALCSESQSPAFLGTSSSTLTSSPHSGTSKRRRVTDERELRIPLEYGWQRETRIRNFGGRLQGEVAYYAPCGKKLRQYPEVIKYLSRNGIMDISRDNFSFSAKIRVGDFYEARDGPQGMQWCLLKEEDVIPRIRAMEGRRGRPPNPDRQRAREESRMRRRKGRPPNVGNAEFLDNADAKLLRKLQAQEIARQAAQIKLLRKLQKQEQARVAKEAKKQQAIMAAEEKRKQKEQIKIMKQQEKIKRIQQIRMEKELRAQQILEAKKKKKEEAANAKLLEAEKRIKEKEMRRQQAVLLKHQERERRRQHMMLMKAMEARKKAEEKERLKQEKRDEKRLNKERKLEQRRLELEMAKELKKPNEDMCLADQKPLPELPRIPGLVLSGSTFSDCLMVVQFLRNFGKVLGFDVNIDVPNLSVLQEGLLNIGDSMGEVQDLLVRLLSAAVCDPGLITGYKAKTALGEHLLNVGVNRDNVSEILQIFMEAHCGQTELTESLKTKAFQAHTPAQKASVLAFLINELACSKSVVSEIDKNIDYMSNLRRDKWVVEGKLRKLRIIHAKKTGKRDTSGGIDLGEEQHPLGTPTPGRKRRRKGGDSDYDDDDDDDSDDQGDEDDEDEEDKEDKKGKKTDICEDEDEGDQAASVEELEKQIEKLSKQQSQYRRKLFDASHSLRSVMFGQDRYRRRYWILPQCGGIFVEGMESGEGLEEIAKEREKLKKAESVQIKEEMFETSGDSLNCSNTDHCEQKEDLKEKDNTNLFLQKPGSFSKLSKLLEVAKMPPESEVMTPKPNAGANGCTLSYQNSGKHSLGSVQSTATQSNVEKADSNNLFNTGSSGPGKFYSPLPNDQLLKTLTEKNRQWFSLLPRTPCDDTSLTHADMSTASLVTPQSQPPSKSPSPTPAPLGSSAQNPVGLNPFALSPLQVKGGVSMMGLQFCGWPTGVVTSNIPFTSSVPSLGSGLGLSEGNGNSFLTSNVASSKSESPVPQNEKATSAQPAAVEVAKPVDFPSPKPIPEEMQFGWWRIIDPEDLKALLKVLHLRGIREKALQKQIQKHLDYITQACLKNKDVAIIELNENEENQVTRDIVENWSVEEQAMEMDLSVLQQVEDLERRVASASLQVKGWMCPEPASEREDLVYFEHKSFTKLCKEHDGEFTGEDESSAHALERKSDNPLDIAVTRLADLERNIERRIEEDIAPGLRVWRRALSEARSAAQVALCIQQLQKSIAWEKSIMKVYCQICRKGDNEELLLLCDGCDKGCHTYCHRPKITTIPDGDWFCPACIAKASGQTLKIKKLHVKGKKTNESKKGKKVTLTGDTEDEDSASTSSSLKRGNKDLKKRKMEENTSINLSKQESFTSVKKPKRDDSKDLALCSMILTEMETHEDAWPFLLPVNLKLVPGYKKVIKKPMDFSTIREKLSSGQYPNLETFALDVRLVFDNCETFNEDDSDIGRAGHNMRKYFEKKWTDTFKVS
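Compounds, titrated to a top concentration of 110 uM, were incubated 30 min at room temperature with preformed BAZ2B/acetyl-K14 H3 peptide complex (50 nM each). Proximity signal was measured by AlphaScreen after 20 min with beads.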
JMJD2A Tudor: qHTS Assay for Inhibitors of JMJD2A-Tudor Domain | 4.4% of 390,000 active | Lysine-specific demethylase 4A (Homo sapiens), O75164 | Potency, µM (titrated, usually from 114 µM), usual class: inhibitors | AlphaScreen JMJD2A-Tudor / H3K4me3 peptide binding; further: nearly all actives have a fitted effect of over 50% in size
A number is an active result; [ ] = dose if it differs, or a comment. This is a sample that favours compounds with a hit; in the whole collection about 11% have one here. The call rests on the fitted dose curve; in most records, active means well fitted inhibition curve with a large enough effect; inconclusive means small, poorly fitted or top-dose-only effect; inactive means no such curve, though single readings can be large or run the other way.

For COc1ccc(-n2cc(-c3ccccc3)[nH]c2=S)cc1 the results were L3MBTL1 block inactive, HP1b binding inh inactive, G9a inh 1.6µM, BAZ2B block inconclusive and JMJD2A Tudor 8.9µM.
Screening O=C1C(=O)N(CCN2CCOCC2)C(c2ccc(Cl)cc2)/C1=C(/O)c1ccc(S(=O)(=O)N2CCOCC2)cc1 (centres undefined) returned HP1b binding inh inactive, G9a inh 56.2µM, BAZ2B block inactive and JMJD2A Tudor inactive.
Screening CC(C)(C)C(=O)Nc1ccccc1C(=O)NCCCn1ccnc1 returned L3MBTL1 block inactive, HP1b binding inh inactive, G9a inh inactive, BAZ2B block 18µM and JMJD2A Tudor 50µM.
Screening O=C1C=CC(=O)C(C2=C3C(=O)N(CCc4ccccc4)CC(=O)N3CCC2)=C1 returned L3MBTL1 block inactive, HP1b binding inh 6.3µM, G9a inh 1.3µM, BAZ2B block 50µM and JMJD2A Tudor 3.2µM.
`CN(CCOC(=O)c1cccc(Br)c1)C(C)(C)C` gave HP1b binding inh inactive, G9a inh inconclusive, BAZ2B block inactive and JMJD2A Tudor inactive.
`CCc1ccc(S(=O)(=O)N2CCN(Cc3ccco3)CC2)cc1` gave HP1b binding inh inactive, G9a inh inactive, BAZ2B block inactive and JMJD2A Tudor inactive.
For CCN1C(C(=O)c2ccccc2)=C(OC(=O)COc2ccc(C)cc2)c2ccccc2S1(=O)=O the results were HP1b binding inh inactive, G9a inh 15.8µM, BAZ2B block inconclusive and JMJD2A Tudor 50.1µM.
Screening COC(=O)CCC(=O)NC(=S)Nc1ccc(S(=O)(=O)Nc2cc(OC)nc(OC)n2)cc1 returned L3MBTL1 block inactive, HP1b binding inh inactive, G9a inh 50µM, BAZ2B block inactive and JMJD2A Tudor inactive.
For CC(=O)c1cc(-c2ccc(F)cc2)n(CC(=O)NCc2ccc(C)cc2)c1C the results were HP1b binding inh inactive, G9a inh inactive, BAZ2B block inactive and JMJD2A Tudor inactive.
`CCOC(=O)COc1cc(Br)c(C2NC(=O)NC(C)=C2C(C)=O)cc1OCC` (centres undefined) gave HP1b binding inh inactive, G9a inh inactive[12.7 µM], BAZ2B block inactive and JMJD2A Tudor inactive.
S=C(Nc1ccccc1)N1N=C(c2cccs2)CC1c1cccs1 (centres undefined) was read as L3MBTL1 block inactive, HP1b binding inh inactive, BAZ2B block inactive and JMJD2A Tudor 20µM.
`COc1cccc(C2C(C(=O)c3cccs3)=C(O)C(=O)N2CCN(C)C)c1OC` (centres undefined) gave L3MBTL1 block inactive, HP1b binding inh inactive, G9a inh inactive, BAZ2B block inactive and JMJD2A Tudor inconclusive.
`COc1ccc(C(CC(=O)O)NC(=O)COc2cc(C)ccc2C)cc1OC` (centres undefined) gave HP1b binding inh inactive, G9a inh 31.6µM and JMJD2A Tudor inactive.
O=C(Nc1ccc2c(c1)OCCO2)c1coc2ccccc2c1=O was read as L3MBTL1 block inactive, HP1b binding inh inactive, G9a inh inactive, BAZ2B block inactive and JMJD2A Tudor 28.2µM.
`Cc1nc2ccc(NC(=O)c3ccc(Cl)nc3)cc2s1` gave HP1b binding inh inactive, G9a inh inconclusive, BAZ2B block inactive and JMJD2A Tudor inactive.
CCCOc1ccc(C2C(=O)N(C3CCCCC3)CC(=O)N2CCc2ccccc2)cc1OC (centres undefined) was read as HP1b binding inh inactive, G9a inh inactive, BAZ2B block inactive and JMJD2A Tudor inactive.
Screening c1ccc(N2CCN(Cc3nc4ccccc4[nH]3)CC2)nc1 returned HP1b binding inh inactive, G9a inh inactive, BAZ2B block inactive and JMJD2A Tudor inactive.
Screening O=C(CCN1CCCC1)Nc1ccc(Br)cc1 returned L3MBTL1 block inactive, HP1b binding inh inactive, G9a inh 20µM, BAZ2B block inactive and JMJD2A Tudor inactive.
`O=c1cc(-c2ccco2)nc(SCc2cccc(Cl)c2)[nH]1` gave L3MBTL1 block inactive, HP1b binding inh inactive, BAZ2B block inactive and JMJD2A Tudor inactive.
Screening c1cc2c3c(cccc3c1)NC(c1ccc3c(c1)OCO3)N2 returned HP1b binding inh inconclusive, G9a inh 35.5µM, BAZ2B block 39.8µM and JMJD2A Tudor 39.8µM.
CCN(CC)S(=O)(=O)c1ccc(NC(=O)[C@H](CSCc2ccccc2)N2Cc3ccccc3C2=O)cc1 was read as HP1b binding inh inactive, G9a inh inactive, BAZ2B block inactive and JMJD2A Tudor inactive.
For O=C(c1cccc(F)c1)N1CCC(N2CCCCCC2)CC1 the results were HP1b binding inh inconclusive, G9a inh 22µM, BAZ2B block 56µM and JMJD2A Tudor 2.2µM.
CCOc1ccc(C2C(C(=O)C3CC3)N3C=C(C#N)C=CC3C2(C#N)C#N)cc1 (centres undefined) was read as L3MBTL1 block inactive, G9a inh 25µM and BAZ2B block inactive.
Screening Cc1ccc(S(=O)(=O)NNC(=O)c2cccs2)c(C)c1 returned L3MBTL1 block inactive, HP1b binding inh inactive, G9a inh inactive, BAZ2B block inactive and JMJD2A Tudor inactive.
`COc1ccccc1CNC(=O)CSc1nc(=O)[nH]c2c1CCCC2` gave HP1b binding inh inactive, G9a inh inactive, BAZ2B block inactive and JMJD2A Tudor inactive.
Screening Cn1cccc1/C=N/n1c(-c2ccco2)n[nH]c1=S returned L3MBTL1 block inconclusive, HP1b binding inh inactive, BAZ2B block inconclusive and JMJD2A Tudor 20µM.
`Oc1cccc(C=NNc2ccccn2)c1` gave HP1b binding inh inactive and JMJD2A Tudor inactive.
Screening Cc1sc2ccccc2[n+]1CC(=O)O returned L3MBTL1 block inactive, HP1b binding inh inactive, G9a inh inconclusive, BAZ2B block inactive and JMJD2A Tudor inconclusive.
C=CCNCc1cccn1-c1sc2c(c1C#N)CCCC2 was read as HP1b binding inh inconclusive, G9a inh inconclusive, BAZ2B block inconclusive and JMJD2A Tudor 3.2µM.
`O=C(Nc1cccc(Cl)c1Cl)c1ccc2c(c1)N(Cc1cccc(Cl)c1)C(=O)c1ccccc1S2=O` (centres undefined) gave HP1b binding inh inactive, G9a inh inactive, BAZ2B block inactive and JMJD2A Tudor inactive.
Cc1ccc(-n2ncc3c(Nc4cccc(C)c4C)ncnc32)cc1 was read as HP1b binding inh inactive, G9a inh inactive, BAZ2B block inactive and JMJD2A Tudor inactive.
Screening O=C(Cn1sc2ccccc2c1=O)NC12CC3CC(CC(C3)C1)C2 returned HP1b binding inh inconclusive, G9a inh inconclusive, BAZ2B block 11µM and JMJD2A Tudor 2.8µM.
Screening Cc1ccnn1C(C)C(=O)O (centres undefined) returned L3MBTL1 block inactive, HP1b binding inh inactive, G9a inh 50µM, BAZ2B block inactive and JMJD2A Tudor inactive.
Screening C#CCN(C)CC/C=C1\c2ccccc2CSc2ccccc21 returned L3MBTL1 block inactive, HP1b binding inh inactive, G9a inh 14µM, BAZ2B block inconclusive and JMJD2A Tudor inactive[11.4 µM].
